For 27 compounds, inhibition and normalized cell count results are on record in PubChem BioAssay AID1273 (Columbia University Molecular Screening Center, 2008).

A word on the inhibition: it is the relative decrease from the control value, in per cent.

About 1,200 (0.92%) of roughly 130,000 compounds were called active.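 The calls were made as follows: active = inhibition above the mean plus 3 SD, with well images judged a real hit on visual review (cut at about 60% in these data, passing the limit was not always enough); inconclusive = inhibition over the cutoff but images rejected on review; inactive = inhibition not above the cutoff.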 This excerpt belongs to a sample that is enriched for actives.

A short description of this experiment: insulin gene promoter suppression in islet cells – imaging, TRM-6 cells (human fetal islet line), eGFP reporter, cell count, primary screen (AID 1273;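 as to normalized cell count: cells exposed to compound for 48 h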). The settings on record: at 2 µM, reporter expression induced with tamoxifen; inhibition: stronger effect = higher value; normalized cell count: measured here: cell count, toxicity.
Regarding `Cc1ccc(N/C=C/C(=O)c2ccccc2)cc1C`, the inhibition was 7.69% (inactive) and the normalized cell count was found to be 107%.
As for `Cc1ccc(-n2cc(CN(C)Cc3nccn3C)c(-c3cccc(C)c3)n2)cc1`, the inhibition was 41.7% (inactive) and the normalized cell count turned out to be 124%.
The matching figures for `CCOC(=O)c1c(C)[nH]c(C2=NNC(=NC(C)COC)SC2)c1C` (centres undefined): 31.2% (inactive) and 87.8%.
The matching figures for `C#CCOCCOCCOCCNc1nc(N2CCN(C(=O)[C@H](C(C)C)n3cc(CCO)nn3)CC2)nc(N2CCN(C(=O)[C@H]([C@@H](C)CC)n3cc(CCCN=C(N)N)nn3)CC2)n1`: 70% (active) and 95.3%.
In the same order, the values of `COCC(=O)Nc1cc(C(=O)OC)cc(C(=O)OC)c1` are 12.8% (inactive) and 127%.
Regarding `CCOC(=O)c1ccc(NNC(C)=O)c([N+](=O)[O-])c1`, the inhibition was -68.4% (inactive) and the normalized cell count worked out at 62.3%.
Turning to `Cc1ccc(OC(=O)c2cc3ccccc3o2)cc1`, the inhibition was -79.3% (inactive) and the normalized cell count is 174%.
The matching figures for `O=[N+]([O-])c1ccc(N2CCN(S(=O)(=O)c3ccc4ccccc4c3)CC2)cc1NCc1ccco1`: -18.5% (inactive) and 121%.
Take `Cc1cc(NC(=O)CN2C(=O)NC(CCc3ccccc3)C2=O)no1` (centres undefined): the inhibition is 60% (inactive) and the normalized cell count was 76%.
Turning to `CC(=O)c1cnc(SCC(=O)O)nc1C`, the inhibition was 26.7% (inactive) and the normalized cell count amounted to 105%.
Take `CN(C)CCNC(CC(=O)Nc1ccc(Cl)c(Cl)c1)C(=O)O` (centres undefined): the inhibition is 44.2% (inactive) and the normalized cell count was 104%.
In the same order, the values of `COCCNC(=O)COc1ccccc1C` are 20.8% (inactive) and 112%.
The matching figures for `O=C(CCN1CCN(C/C=C/c2ccccc2)CC1)Nc1cccc(F)c1`: -57.1% (inactive) and 154%.
For `CC(C)(C)SCCNC(=O)c1cccc([N+](=O)[O-])c1`, the inhibition was -42.9% (inactive) and the normalized cell count came to 85.5%.
In the same order, the values of `CC1(C)CC(=O)c2cnc3nc4ccccc4n3c2C1` are 76.2% (active) and 56.3%.
The matching figures for `O=C(Cc1cccc2ccccc12)NCCC1=CCCCC1`: -22.2% (inactive) and 92.7%.
In the same order, the values of `CCCN(CC(=O)Nc1ccccc1C)C(=O)c1cc(=O)[nH]c2ccccc12` are -38.5% (inactive) and 49.2%.
Take `Fc1ccccc1N=C1Nc2cccc3cccc1c23`: the inhibition was 88.9% (active) and the normalized cell count is 172%.
The matching figures for `CCCCc1nnc(NC(=O)CSc2nc(N)cc(=O)[nH]2)s1`: 12.5% (inactive) and 93.7%.
The matching figures for `c1ccc(C2=Nc3cccc4cccc(c34)N2)cc1`: -73.5% (inactive) and 133%.
In the case of `CCN1CCN(c2ccc([N+](=O)[O-])cc2C(=O)c2ccc(Cl)cc2)CC1`, the inhibition was -83.3% (inactive) and the normalized cell count stood at 81.5%.
The matching figures for `COc1cc(C(=O)N[C@@H](C)C(=O)NCc2ccco2)cc(OC)c1OC`: 33.3% (inactive) and 166%.
On to `Cc1nc(NC(=O)CN(C)S(=O)(=O)c2ccc(Cl)cc2)sc1C`, for which the inhibition is 80% (active) and the normalized cell count is 67.9%.
The matching figures for `O=C(O)CCCc1ccccc1`: -23.8% (inactive) and 97.5%.
In the same order, the values of `O=[N+]([O-])c1ccccc1NCc1ccccc1Cl` are 33.3% (inactive) and 123%.
The matching figures for `Cc1ccc(OCCCn2c(=O)oc3ccccc32)cc1`: -26.7% (inactive) and 84.1%.
Consider `CCCC(NC(=O)c1ccccc1)c1nc2ccccc2n1Cc1ccc(C(=O)OC)o1` (centres undefined), for which the inhibition is -17.5% (inactive) and the normalized cell count worked out at 206%.
